Experimental data taken from PubChem BioAssay AID1001 (Sanford-Burnham Center for Chemical Genomics, 2008).
The whole screen tested about 200,000 compounds, of which about 50 (0.03%) were called active. The rule behind the calls is not given here. What follows is part of a selection rich in actives, with near analogues and random picks from the rest. Potency and affinity values are given separately.

Target: Alkaline phosphatase, tissue-nonspecific isozyme (Homo sapiens) (UniProt P05186)
Assay: human TNAP enzyme activators, primary screen, biochemical, luminescent, no phosphate acceptor, uHTS (AID 1001)
Conditions: purified TNAP, luminescent activation assay, at 20 µM, active compounds read high

Chain of Alkaline phosphatase, tissue-nonspecific isozyme (Homo sapiens) (P05186 whole entry, looked up): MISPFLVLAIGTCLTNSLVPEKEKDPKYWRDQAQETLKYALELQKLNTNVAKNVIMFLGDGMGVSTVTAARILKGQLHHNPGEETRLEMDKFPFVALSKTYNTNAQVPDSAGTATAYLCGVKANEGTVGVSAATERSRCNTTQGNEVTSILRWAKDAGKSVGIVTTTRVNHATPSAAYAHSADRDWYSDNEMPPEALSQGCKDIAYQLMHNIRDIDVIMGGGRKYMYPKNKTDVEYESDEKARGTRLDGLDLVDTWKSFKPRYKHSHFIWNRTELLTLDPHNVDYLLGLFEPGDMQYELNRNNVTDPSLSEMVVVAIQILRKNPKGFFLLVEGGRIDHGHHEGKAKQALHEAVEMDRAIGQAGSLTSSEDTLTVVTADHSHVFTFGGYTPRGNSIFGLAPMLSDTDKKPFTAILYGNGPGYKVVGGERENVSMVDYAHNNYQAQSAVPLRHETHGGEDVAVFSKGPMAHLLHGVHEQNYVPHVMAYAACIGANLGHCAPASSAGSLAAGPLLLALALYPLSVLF

SMILES | activation fold
CNC(=S)NC1CC2CCCC(C1)N2Cc1ccc(C)cc1 (stereo not given) | 1.1 (inactive)
C=CCNC(=S)NNC(=O)C(CCCC)CC(C)O (stereo not given) | 1.7 (inactive)
C/C(=N\Nc1ccc(C(=O)O)cc1)c1nc2ccccc2n1C | 0.9 (inactive)
COc1cccc(-c2nnc(Nc3nc4c(F)cccc4s3)o2)c1 | 1.7 (inactive)
O=C(NNC(=O)C(c1ccccc1)c1ccccc1)c1ccccn1 | 1.5 (inactive)
COc1ccc2nc(C)cc(SCC(=O)NNC(=O)COc3ccc(C)cc3)c2c1 | 1.1 (inactive)
CCOc1cc(-n2cnnn2)c(OCC)cc1NC(=O)c1cnccn1 | 1.1 (inactive)
COC(=O)Cn1c(CN2CCC(Cc3ccccc3)CC2)nc2c1c(=O)n(C)c(=O)n2C | 1.1 (inactive)
CC[n+]1c(/C=C/C=C/N(C(C)=O)c2ccccc2)sc2ccccc21 | 0.7 (inactive)
Cn1cccc1C(=O)C(=O)Nc1ccccc1C(F)(F)F | 1.2 (inactive)
Cn1nc(CC(=O)NC2CCCCCC2)c2ccccc2c1=O | 1.1 (inactive)
O=C(O)/C=C/C(=O)N1CCN(S(=O)(=O)c2cccc(C(F)(F)F)c2)CC1 | 1.1 (inactive)
O=C(CSc1nnc(C2COc3ccccc3O2)o1)Nc1nccs1 (stereo not given) | 1.2 (inactive)
CC(=O)c1sc(NC(=O)C(C)(C)C)nc1C | 1.1 (inactive)
Cc1coc(C)c1C(=O)CC1(O)C(=O)N(CCc2ccccc2)c2ccccc21 (stereo not given) | 1.1 (inactive)
CC(C)CCC(C(=O)O)C(C)CC(=O)NNC(=O)c1ccco1 (stereo not given) | 1.1 (inactive)
CCCC(Oc1ccc(Br)cc1)c1nc2c3cc(OC)c(OC)cc3nc(=S)n2[nH]1 (stereo not given) | 1.2 (inactive)
CCN(CC)c1ccc(C=Nc2ccc(N(C)C)cc2)c(O)c1 | 2.3 (inactive)
COC(=O)C1=C(C)N=C2SC(C#N)=C(N)N2C1c1ccc(OC)cc1 (stereo not given) | 1 (inactive)
COc1cccc(C(=O)NNC(=O)c2ccccc2-n2cccc2)c1 | 1.3 (inactive)
O=S(=O)(Nc1ccc2c(c1)OCO2)c1ccccc1 | 1.1 (inactive)
CCCCCC(=O)NNC(=O)c1ccc(F)cc1 | 1 (inactive)
CCOC(=O)CSc1nc2c(sc3ccc([N+](=O)[O-])cc32)c(=O)n1Cc1ccco1 | 1.1 (inactive)

SMILES | activation fold
CCOc1ccccc1-c1c2cc(O)c(=O)cc-2oc2cc(O)c(O)cc12 | 0.6 (inactive)
CN1CCN(C(c2ccccn2)c2cc(Cl)c3cccnc3c2O)CC1 (stereo not given) | 2.5 (inactive)
O=C(CSc1nnc(-c2ccncc2)n1Cc1ccccc1)NCCc1ccccc1 | 1.2 (inactive)
COc1ccc2[nH]c(=O)c(CN(CCN3CCCC3)C(=O)Nc3ccccc3Cl)cc2c1 | 1.1 (inactive)
Cc1ccc(NC(=O)NC2(C(=O)NCc3ccccc3)CCCCC2)cc1 | 1.1 (inactive)
CCc1ccc2oc(-c3ccc(OC)cc3)cc(=Nc3c(C)n(C)n(-c4ccccc4)c3=O)c2c1 | 0.9 (inactive)
CCOc1ccc(-n2cc(-c3ccccc3)c3c(N4CCOCC4)ncnc32)cc1 | 1.1 (inactive)
COc1ccc(NC(=S)N2CCCC2c2ccc(OC)c(OC)c2)cc1 (stereo not given) | 0.9 (inactive)
CC(/C=N/NC(=O)Cc1cccs1)=C\c1ccccc1 | 1 (inactive)
CCOC(=O)CNC(=O)C(CO)NC(=O)OCc1ccccc1 (stereo not given) | 1.1 (inactive)
COc1ccc(NC(=O)CC2C(=O)N(Cc3cccs3)C(=S)N2C(C)C)cc1 (stereo not given) | 1.1 (inactive)
COc1ccc(C)cc1-n1[nH]nnc1=S | 1 (inactive)
CCc1cc2c(=O)[nH]c(-c3ccccn3)nc2s1 | 1.8 (inactive)
CCCCNC(=O)CCC(=O)NNc1nc2ccccc2c2nc(-c3ccccc3)nn12 | 1.6 (inactive)
O=C(CSc1nnc(-c2ccccc2)n1-c1ccc(Cl)cc1)N/N=C/c1ccco1 | 1 (inactive)
CC(=O)NNc1ncnc2c1cnn2-c1ccc(C)c(Cl)c1 | 2.2 (inactive)
Cc1cc(N2CCCCC2)nc(NCc2ccccc2)n1 | 1 (inactive)
COc1cc(OC)cc(-c2nnc(Nc3nc4c(F)cccc4s3)o2)c1 | 1.2 (inactive)
C=CCN1C(=O)C(C)(C)Nc2ccccc21 | 1.1 (inactive)
CCS(=O)(=O)N1CCC(NC(=O)c2ccco2)CC1 | 1.1 (inactive)
CCCCN1CNC(=S)N(Cc2ccccc2)C1 | 0.9 (inactive)
CCOC(=O)/C(N=Nc1sc(C(=O)OCC)c(C)c1C(=O)OCC)=C(\C)O | 1 (inactive)
CSC1=C(C#N)C2(CCCC2)C(C#N)=C(N)N1 | 1.1 (inactive)

SMILES | activation fold
Cc1nn(CC(=O)NC2C(=O)N3C(C(=O)O)=C(CSc4nnnn4C)CSC23)cc1Br (stereo not given) | 1.2 (inactive)
O=c1cc(NCc2ccc3c(c2)OCO3)[nH]c(=O)n1-c1ccc(Cl)cc1 | 1.1 (inactive)
O=C(CN1C(=O)S/C(=C\c2ccccc2)C1=O)NNC(=O)c1ccccc1O | 2.2 (inactive)
O=C(COc1ccc(Cl)cc1)NCc1nnc(SCC(=O)NCCc2ccccc2)o1 | 1.1 (inactive)
COc1ccc(/C=C2\SC(=O)N(CC(=O)NNC(=O)c3ccccc3O)C2=O)cc1OC | 2.4 (inactive)
CC(C)CCN1CC(O)=C(c2nc3ccccc3[nH]2)C1=N | 2 (inactive)
O=C(CCN1C(=O)/C(=C/c2ccccc2)SC1=S)NNC(=O)c1cccnc1 | 1.6 (inactive)
Cc1cccc2sc(NC(=O)CN(C)S(=O)(=O)c3ccc(Br)s3)nc12 | 1 (inactive)
O=C1c2ccc(Br)cc2C(=O)N1c1ccc(Cc2ccncc2)cc1 | 1.1 (inactive)
Cc1c(C(=O)Oc2cc(N)n(S(C)(=O)=O)n2)cccc1[N+](=O)[O-] | 1 (inactive)
N=c1c2c(-c3ccccc3)c(-c3ccccc3)n(Cc3ccco3)c2ncn1CCCn1ccnc1 | 2.7 (inactive)
COc1ccc(C2C(C(=O)OC3CCCCC3)=C(C)Nc3nnnn32)c(OC)c1OC (stereo not given) | 1 (inactive)
COCCNC(=S)N/N=C(\C)c1ccccc1F | 1 (inactive)
O=C(CCN1C(=O)/C(=C\c2ccccc2)SC1=S)NNC(=O)c1cccnc1 | 1.6 (inactive)
Cc1c(Cl)c(C(=O)NNC(=S)Nc2ccc(F)cc2)nn1C | 2.7 (inactive)
COc1cc(NC(=O)CN2CCCCC2)c(C)cc1[N+](=O)[O-] | 1.1 (inactive)
CC(C)C(=O)NNC(=O)c1ccccn1 | 1.2 (inactive)
O=c1cc(N2CCc3ccccc3C2)[nH]c(=O)n1Cc1ccc(F)cc1 | 1 (inactive)
Cn1c(NCCCO)nc2c(c1=O)C1(CCCCC1)Cc1ccccc1-2 | 1 (inactive)
Cc1sc2nc(-c3ccccn3)[nH]c(=O)c2c1-c1ccccc1 | 1.4 (inactive)
CC(C)N1CC(O)=C(c2nc3ccccc3[nH]2)C1=N | 1.4 (inactive)
O=C(NCCCN1CCCC1=O)c1ccc(OCc2ccccc2)cc1 | 1.1 (inactive)
CCOC(=O)c1ccc(NCc2ccc3c(c2)OCO3)cc1 | 1 (inactive)

SMILES | activation fold
COc1ccc2nc(C)cc(SCC(=O)NNC(=O)COc3cccc4ccccc34)c2c1 | 2.1 (inactive)
COc1ccc(OC)c(-c2c3cc(O)c(=O)cc-3oc3cc(O)c(O)cc23)c1 | 3.9 (active)
Cc1ccc(NC(=O)c2cccc(S(C)(=O)=O)c2)cc1 | 1.1 (inactive)
O=S1(=O)NC2CCCCCN2c2ccc(F)cc21 (stereo not given) | 1.1 (inactive)
Oc1c(C(c2ccc(Cl)cc2)N2CCCC2)cc(Cl)c2cccnc12 (stereo not given) | 1.2 (inactive)
CC(C)CNC(=O)C(=O)NNC(=O)c1ccco1 | 1.1 (inactive)
COc1ccc(N/C=C\C(=O)c2ccc(Br)cc2)cc1OC | 1.1 (inactive)
O=C(NCCCn1ccnc1)/C(=C\c1cccnc1)NC(=O)c1ccccc1F | 1 (inactive)
Cc1ccc(CNC(=O)C2(NC(=O)Nc3ccc(C)cc3)CCCCC2)cc1 | 1.2 (inactive)
Cc1ccc(S(=O)(=O)NNC(=O)C(=O)NNc2ccccn2)cc1 | 2.9 (inactive)
O=C(CN1CCOCC1)NCCC12CC3CC(CC(C3)C1)C2 | 1.2 (inactive)
CC1CCCN(c2nc3ccccc3nc2C(C#N)C(=O)OC2CCCCC2)C1 (stereo not given) | 1 (inactive)
Cn1c(=O)c2c(nc(N/N=C3\CCCc4ccccc43)n2Cc2ccc(F)cc2)n(C)c1=O | 2.2 (inactive)
CCNC(=S)NC1CC2CCC(C1)N2Cc1ccccc1 (stereo not given) | 1 (inactive)
O=C(O[C@@H]1OC2COC(=O)c3cc(O)c(O)c(O)c3-c3c(cc(O)c(O)c3O)C(=O)O[C@@H]([C@H]1O)[C@@H]2O)c1cc(O)c(O)c(O)c1 | 1.3 (inactive)
Cc1c(-n2cccc2C=O)cccc1[N+](=O)[O-] | 1.6 (inactive)
C=CCN(CC=C)C(=O)C1CCC(C(=O)N(CC=C)CC=C)CC1 (stereo not given) | 1 (inactive)
COC(=O)c1sccc1NC(=O)Cn1nnc(-c2ccc(C)cc2)n1 | 1 (inactive)
Cc1cc(C)cc(CC(Cc2nc3ccccc3[nH]2)c2nc3ccccc3[nH]2)c1 (stereo not given) | 1.6 (inactive)
Cc1ccc(CC(=O)Nc2nc3ccccc3s2)cc1 | 1 (inactive)
O=C(OCC1O[C@@H](OC(=O)c2cc(O)c(O)c(O)c2)[C@@H](OC(=O)c2cc(O)c(O)c(O)c2)[C@@H](OC(=O)c2cc(O)c(O)c(O)c2)[C@@H]1OC(=O)c1cc(O)c(O)c(O)c1)c1cc(O)c(O)c(O)c1 (stereo not given in full) | 3 (active)
CCN(CC)c1ccc(C=Nc2ccc(C)cc2)c(O)c1 | 0.9 (inactive)
CC(=O)NC(=S)Nc1ccc(NC(=O)COc2ccc(C(C)C)cc2)cc1 | 1 (inactive)

SMILES | activation fold
COC(=O)c1cc(O)c(O)c(O)c1 | 1 (inactive)
CC(C)C(OC(=O)C1=Cc2ccccc2OC1)C(=O)NC1CCCC1 (stereo not given) | 1.2 (inactive)
CCCCOC(=O)c1ccc(NC(=O)CSCc2n[nH]c(=O)[nH]2)cc1 | 1.4 (inactive)
CCn1c(CNc2ccc(C(=O)O)cc2)nc2ccccc21 | 1.1 (inactive)
Clc1ccc(SCCn2ccnc2)cc1 | 1.1 (inactive)
C=CCNC(=O)c1cc(-c2ccc(Br)cc2)on1 | 1.2 (inactive)
CC(=O)OCCCN1C(=O)c2ccc(Br)cc2C1=O | 1 (inactive)
COC(=O)NNC(=O)c1ccc(C(C)(C)C)cc1 | 1.1 (inactive)
Clc1ccc(-c2nc3ccccn3c2CN2CCCCC2)cc1 | 1.1 (inactive)
OCCCN1c2ccccc2Nc2nnc(-c3ccccc3)cc21 | 1.5 (inactive)
CCOC(=O)CSc1nnc(NCC(=O)OC(C)C)c(=O)[nH]1 | 1.2 (inactive)
CCn1cc(S(=O)(=O)CC(=O)Nc2ccc3c(c2)OCCO3)c2ccccc21 | 1.1 (inactive)
O=C1N(CCCN2C(=O)C3(OCCO3)c3ccccc32)c2ccccc2C12OCCO2 | 1 (inactive)
CCN1/C(=C/C=C/C=C/c2sc3ccccc3[n+]2CC)Sc2ccccc21 | 53.2 (active)
C=CCN1C(=O)C2(NC(=O)c3ccccc3N2)c2ccccc21 (stereo not given) | 1.1 (inactive)
Cc1ccc2nc(-c3ccccc3)c(CN3CCN(c4ccccc4F)CC3)n2c1 | 1.1 (inactive)
Cc1cc(C)c(-c2csc(NC(=O)C3=NN(c4ccccc4)C(=O)CC3)n2)c(C)c1 | 0.9 (inactive)
COc1cccc(/C=N/NC(=O)c2[nH]c(C)c(C(=O)N/N=C/c3cccc(OC)c3)c2C)c1 | 1.2 (inactive)
CC(C)c1[nH]nc2c1C1(CCN(Cc3ccccc3)CC1)C(C#N)=C(N)O2 | 0.9 (inactive)
Cc1cccc(C)c1NC(=O)C1(N(C(=O)c2ccccn2)c2ccc(O)cc2)CCCCC1 | 1 (inactive)
Cn1c(=O)c2c(nc(NCc3ccco3)n2C)n(C)c1=O | 1.1 (inactive)
O=C1N(CCCCN2C(=O)C3(OCCO3)c3ccccc32)c2ccccc2C12OCCO2 | 1.2 (inactive)
CCOC(=O)c1csc(Nc2nc3ccc(F)cc3s2)n1 | 1.1 (inactive)
